The values below come from PubChem BioAssay (NCATS).

The target in experiment [1] is Estrogen receptor (Homo sapiens) (UniProt P03372). Nature of the experiment: qHTS assay for small molecule antagonists of estrogen receptor alpha signaling (AID 588513; active = well fitted curve in the direction sought with a large enough effect in the signal ratio, with a control signal flat, not every such curve was filed as active; the % refers to the signal ratio; note: % is set by controls: 0 for no effect and ±100 for the full control effect). In outline: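 Beta-lactamase reporter, antagonist mode, HEK 293 GripTite cells; 0.5nM E2 stimulus, 18 h, 37 C; CCF4 dye 2 h RT; fluorescence. IC50 and efficacy from Hill fits, normalized to E2 and DMSO.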
Chain of Estrogen receptor (Homo sapiens) (P03372 whole entry, looked up): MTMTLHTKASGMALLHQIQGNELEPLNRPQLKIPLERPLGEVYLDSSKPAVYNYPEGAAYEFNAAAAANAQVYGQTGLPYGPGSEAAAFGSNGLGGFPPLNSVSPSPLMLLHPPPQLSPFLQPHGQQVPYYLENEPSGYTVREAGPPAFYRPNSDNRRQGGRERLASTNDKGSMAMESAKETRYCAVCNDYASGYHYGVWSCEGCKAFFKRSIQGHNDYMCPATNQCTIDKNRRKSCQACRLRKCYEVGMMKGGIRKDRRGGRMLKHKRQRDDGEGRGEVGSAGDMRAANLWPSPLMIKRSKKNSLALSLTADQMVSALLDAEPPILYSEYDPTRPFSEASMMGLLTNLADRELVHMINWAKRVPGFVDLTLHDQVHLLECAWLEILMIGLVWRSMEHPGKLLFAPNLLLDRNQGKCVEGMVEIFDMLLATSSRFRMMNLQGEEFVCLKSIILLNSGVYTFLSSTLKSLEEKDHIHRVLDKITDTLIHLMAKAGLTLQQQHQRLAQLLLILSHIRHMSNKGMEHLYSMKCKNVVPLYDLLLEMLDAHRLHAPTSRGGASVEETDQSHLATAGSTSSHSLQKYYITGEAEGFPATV

Experiment [2] has the same target. Nature of the experiment: qHTS assay for small molecule agonists of estrogen receptor alpha signaling (AID 588514).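 Note: 0% = vehicle only and 100% = reference agonist; nearly all actives have a fitted effect of over 70% in size.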 The gist of the method: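 Fluorescence from CCF4 cleavage reports ER-alpha-driven beta-lactamase expression in HEK 293 cells treated 18 hrs at 37 C. Data normalized to 17-beta-estradiol (20 nM) and DMSO, fitted to Hill equation.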
Experiment [3] in a line: qHTS assay for small molecule antagonists of peroxisome proliferator-activated receptor delta signaling (AID 588535).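 Note: cells co-treated with a PPAR-delta agonist as stimulator during compound exposure.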 To be noted: HEK293T PPARd-UAS-bla, beta-lactamase FRET ratio, 18 h; 460 nm channel. The gist of the method:
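Compounds tested in titration on PPAR-delta-UAS-bla HEK293T cells grown in charcoal/dextran-stripped serum (2%); beta-lactamase activity read via CCF4 emission at 460 and 530 nm.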

Experiment [4] concerns the target Peroxisome proliferator-activated receptor gamma (Homo sapiens) (UniProt P37231). In words: qHTS assay for small molecule agonists of peroxisome proliferator-activated receptor gamma signaling (AID 588536; active = well fitted curve in the direction sought with a large enough effect in the signal ratio, with a control signal flat, not every such curve was filed as active; the % refers to the signal ratio;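 note: 0% = DMSO basal wells and 100% = rosiglitazone at 2 µM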). The gist of the method: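 Beta-lactamase reporter read-out: CCF4 fluorescence (ex 405, em 460/530 nm) after 2 h at RT. HEK293 GeneBLAzer cells were treated for 16 h at 37 C. Hill fits gave EC50 and efficacy versus 2 uM rosiglitazone (100%) and DMSO (0%).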

For experiment [5] the target is unchanged. In words: qHTS assay for small molecule antagonists of peroxisome proliferator-activated receptor gamma signaling (AID 588537; active = well fitted inhibition curve with a large enough effect in the signal ratio, with a control signal flat, not every such curve was filed as active; the % refers to the signal ratio;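 note: reporter cells co-stimulated with 50 nM rosiglitazone agonist during compound treatment; % of control where 0% means no effect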). In outline: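 HEK293 cells, PPAR-gamma-UAS-bla, 3000/well. Pre-incubation 6-6.5 h, 37 C. Compound titration with rosiglitazone 50 nM final, 16 h. CCF4 dye, 2 h RT, dual-emission fluorescence.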
Experiment [6] in a line: qHTS assay for small molecule agonists of retinoid X receptor alpha signaling (AID 588544).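 For activation: 0% = DMSO basal wells and 100% = reference agonist.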 To be noted: HEK293T RXRa-UAS-bla, beta-lactamase reporter, 18 h; 530 nm emission.
Experiment [7] has as its target Retinoic acid receptor RXR-alpha (Homo sapiens) (UniProt P19793). Described as above.
Experiment [8] concerns the target Thyroid hormone receptor beta (Homo sapiens) (UniProt P10828). In words: qHTS assay for small molecule agonists of thyroid hormone receptor beta signaling (AID 588545). The gist of the method:
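Cells (2500/well) were seeded, incubated 4 hrs at 37 C, dosed with a compound series, incubated 18 hrs, loaded with CCF4 dye for 2 hrs at RT, then read for fluorescence. Data were scaled between DMSO (0%) and 10 nM T3 (100%).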

Experiment [9] is described as follows: qHTS assay for small molecule antagonists of retinoid X receptor alpha signaling (AID 588546; active = well fitted inhibition curve with a large enough effect in the signal ratio, with a control signal flat, not every such curve was filed as active; the % refers to the signal ratio;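 note: cells stimulated with 9-cis-retinoic acid as agonist; % is set by controls: 0 for no effect and ±100 for the full control effect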). As to conditions: HEK293T RXRa-UAS-bla, beta-lactamase ratio, antagonist mode; measured here: W530 green channel, cytotoxicity proxy. The gist of the method: (§1)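 Beta-lactamase reporter inhibition, read as CCF4 fluorescence ratio (ex 405, em 460/530 nm) after 2 h at RT. HEK293T UAS-bla cells, 2500/well, were stimulated with 9-cis-RA at 500 or 100 nM final alongside test compound for 18 h at 37 C.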

Experiment [10] concerns the target Retinoic acid receptor RXR-alpha (Homo sapiens) (UniProt P19793). Described as above. To be noted: HEK293T RXRa-UAS-bla, beta-lactamase ratio, antagonist mode. The gist of the method:
as §1

A short description of experiment [11]: qHTS assay for small molecule activators of the nuclear factor-kappa B (NF-kB) signaling pathway (AID 651749; active = well fitted activation curve with a large enough effect in the signal ratio; the % refers to the signal ratio; note: series mostly up to about 77 µM; % of control where 0% means no effect). To be noted: NF-kB-bla ME-180 cells, beta-lactamase FRET ratio, 16 h; activation: stronger effect = higher value. The gist of the method: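 Beta-lactamase reporter expression, controlled by NF-kB response elements in ME-180 cells, was quantified fluorometrically via FRET disruption; cells at 2,000/well had been incubated with 23 nL test compound for 16 hr.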

The nature of experiment [12]: qHTS assay for environmental chemicals that activate the Aryl hydrocarbon Receptor (AhR) signaling pathway (AID 651777; active = well fitted curve in the direction sought with a large enough effect; an effect the other way counts as inactive or inconclusive; note: % of control where 0% means no effect; nearly all actives have a fitted effect of over 15% in size). To be noted: 1A2-DRE human hepatoma cells, luciferase, 24 h; activation: stronger effect = higher value. The gist of the method: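 Stable CYP1A2 promoter/DRE-luciferase human hepatoma line treated 24 hr; One-Glo luminescence, 30 min RT.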
In experiment [13] the target is Peroxisome proliferator-activated receptor alpha (Homo sapiens) (UniProt Q07869). In words: qHTS assay for small molecule agonists of the peroxisome proliferator-activated receptor alpha (PPARalpha) signaling pathway (AID 651778; active = well fitted curve in the direction sought with a large enough effect; an effect the other way counts as inactive or inconclusive; note: % of control where 0% means no effect). As to conditions: PathHunter PPARalpha complementation, chemiluminescence, 6 h; max response: stronger effect = higher value. In outline: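 Cells plated at 2,000/well and held overnight at 37 C, 5% CO2, then compound added by pin tool for 6 hr; after PathHunter detection reagent and 60 min at room temperature, chemiluminescence from enzyme complementation was read.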
Chain of Peroxisome proliferator-activated receptor alpha (Homo sapiens) (Q07869 whole entry, looked up): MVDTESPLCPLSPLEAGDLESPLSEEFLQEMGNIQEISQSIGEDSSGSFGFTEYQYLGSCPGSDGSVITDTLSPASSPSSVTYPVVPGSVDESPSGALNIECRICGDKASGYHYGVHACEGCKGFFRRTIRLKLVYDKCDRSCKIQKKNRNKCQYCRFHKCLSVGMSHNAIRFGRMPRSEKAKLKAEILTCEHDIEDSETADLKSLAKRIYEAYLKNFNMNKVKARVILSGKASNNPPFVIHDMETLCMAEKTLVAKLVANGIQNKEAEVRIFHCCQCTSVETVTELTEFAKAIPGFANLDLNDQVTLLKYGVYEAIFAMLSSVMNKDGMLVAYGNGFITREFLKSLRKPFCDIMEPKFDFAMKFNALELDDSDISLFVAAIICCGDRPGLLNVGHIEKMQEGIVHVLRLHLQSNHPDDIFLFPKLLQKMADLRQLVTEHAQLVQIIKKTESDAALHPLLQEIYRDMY

A short description of experiment [14]: qHTS assay for small molecule agonists of the antioxidant response element (ARE) signaling pathway measured by Nrf2-dependant transcriptional activity - cell viability counter screen (AID 720653; active = well fitted curve in the direction sought with a large enough effect in the repeat runs; an effect the other way counts as inactive or inconclusive; note: % is set by controls: 0 for no effect and ±100 for the full control effect). To be noted: ARE-bla HepG2 viability, CellTiter-Glo ATP luminescence, 16 h; max response: stronger effect = lower value. The gist of the method:
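ARE-bla HepG2 cells (2,000/well) rested 5 hrs at 37C/5% CO2, then exposed to compounds in DMSO for 16 hrs. Viability was read in the same wells as intracellular ATP by luminescence, 30 min at room temperature after reagent addition.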

Experiment [15] in a line: qHTS assay for cell viability of HEK293 cells (AID 743288; active = well fitted curve in the direction sought with a large enough effect; an effect the other way counts as inactive or inconclusive; note: % is set by controls: 0 for no effect and ±100 for the full control effect; nearly all actives have a fitted effect of over 50% in size). To be noted: ATP luminescence (CellTiter-Glo), 18 h; max response: stronger effect = lower value. The gist of the method:
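ATP luminescence (CellTiter-Glo) reports metabolically competent cell number after parental HEK293 cells, 2,000/well, were treated with DMSO-dissolved compounds for 18 h at 37 C; reagent incubation 30 min, room temperature.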

A short description of experiment [16]: qHTS assay for cell viability of the p53RE-bla HCT-116 cell line (AID 743292; active = well fitted curve in the direction sought with a large enough effect; an effect the other way counts as inactive or inconclusive; note: % is set by controls: 0 for no effect and ±100 for the full control effect; nearly all actives have a fitted effect of over 55% in size). In outline: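 Readout: CellTiter-Glo luminescence after 30 min RT. Treatment: compounds in DMSO, 16 h, 37 C. Cells: CellSensor p53RE-bla HCT-116, 4,000/well, preincubated 5 h.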
The target of experiment [17] is Nuclear receptor subfamily 1 group I member 2 (Rattus norvegicus) (UniProt Q9R1A7). In words: qHTS assay for small molecule activators of the rat pregnane X receptor (rPXR) signaling pathway (AID 651751; call rule not given here; note: 0% is about no effect). As to conditions: rPXR reporter cells, luciferase (One-Glo), 24 h.
Chain of Nuclear receptor subfamily 1 group I member 2 (Rattus norvegicus) (Q9R1A7 whole entry, looked up): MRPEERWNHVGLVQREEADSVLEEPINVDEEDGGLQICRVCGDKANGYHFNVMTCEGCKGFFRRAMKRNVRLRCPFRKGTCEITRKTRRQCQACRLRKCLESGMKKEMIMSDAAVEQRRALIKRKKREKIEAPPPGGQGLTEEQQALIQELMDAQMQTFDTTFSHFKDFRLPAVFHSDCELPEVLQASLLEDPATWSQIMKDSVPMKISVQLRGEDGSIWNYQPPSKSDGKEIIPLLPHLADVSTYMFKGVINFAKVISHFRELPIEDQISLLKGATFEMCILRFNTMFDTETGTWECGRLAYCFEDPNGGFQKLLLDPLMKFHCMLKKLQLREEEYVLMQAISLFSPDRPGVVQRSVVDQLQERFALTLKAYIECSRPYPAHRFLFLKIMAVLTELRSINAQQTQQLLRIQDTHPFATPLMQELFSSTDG
Experiment [18] can be described thus: qHTS assay for small molecule activators of the human pregnane X receptor (PXR) signaling pathway (AID 720659; call rule not given here; note: 0% is about no effect).
For experiment [19], the target named is Vitamin D3 receptor (Homo sapiens) (UniProt P11473). Nature of the experiment: qHTS assay for small molecule antagonists of vitamin D receptor signaling (AID 588541).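 Note: receptor activated by calcitriol during compound treatment; series mostly up to about 77 µM; % is set by controls: 0 for no effect and ±100 for the full control effect.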 In outline:
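VDR-UAS-bla HEK293T cells (2000/well, 2% charcoal-stripped FBS) were treated with titrated compounds plus 1-alpha,25-dihydroxyvitamin D3 (50 nM or 3 nM final) for 16 h at 37 C. CCF4 beta-lactamase fluorescence was read; Hill fits gave IC50.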

Experiment [20] has the same target. Nature of the experiment: qHTS assay for small molecule agonists of vitamin D receptor signaling (AID 588543).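 Note: 0% = DMSO basal and 100% = reference agonist control.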 In outline: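 β-lactamase reporter, VDR-UAS-bla HEK293T, agonist mode. Cells plated 5 h at 37 °C, compound titration 16 h at 37 °C, CCF4 dye 2 h RT, ratio 460/530 nm. Hill fit → EC50, efficacy vs 50 nM 1α,25-(OH)2D3.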

Records with an inconclusive call do not appear. Active and inactive are the calls of the source. Unless noted, calls come from the whole dose curve.

Chain of Thyroid hormone receptor beta (Homo sapiens) (P10828 whole entry, looked up): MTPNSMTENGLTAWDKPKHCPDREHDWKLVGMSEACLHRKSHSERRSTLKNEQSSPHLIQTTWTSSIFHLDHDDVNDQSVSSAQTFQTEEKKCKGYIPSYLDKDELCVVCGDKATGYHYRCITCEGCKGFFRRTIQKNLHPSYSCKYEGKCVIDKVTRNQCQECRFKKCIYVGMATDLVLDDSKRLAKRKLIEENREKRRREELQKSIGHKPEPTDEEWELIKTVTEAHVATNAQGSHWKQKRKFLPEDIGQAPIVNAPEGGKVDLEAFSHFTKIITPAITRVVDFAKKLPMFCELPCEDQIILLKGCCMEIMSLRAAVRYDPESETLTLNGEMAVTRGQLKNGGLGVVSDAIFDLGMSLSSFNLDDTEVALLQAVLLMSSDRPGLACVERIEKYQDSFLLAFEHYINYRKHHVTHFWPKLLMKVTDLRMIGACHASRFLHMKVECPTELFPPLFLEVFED
Chain of Retinoic acid receptor RXR-alpha (Homo sapiens) (P19793 whole entry, looked up): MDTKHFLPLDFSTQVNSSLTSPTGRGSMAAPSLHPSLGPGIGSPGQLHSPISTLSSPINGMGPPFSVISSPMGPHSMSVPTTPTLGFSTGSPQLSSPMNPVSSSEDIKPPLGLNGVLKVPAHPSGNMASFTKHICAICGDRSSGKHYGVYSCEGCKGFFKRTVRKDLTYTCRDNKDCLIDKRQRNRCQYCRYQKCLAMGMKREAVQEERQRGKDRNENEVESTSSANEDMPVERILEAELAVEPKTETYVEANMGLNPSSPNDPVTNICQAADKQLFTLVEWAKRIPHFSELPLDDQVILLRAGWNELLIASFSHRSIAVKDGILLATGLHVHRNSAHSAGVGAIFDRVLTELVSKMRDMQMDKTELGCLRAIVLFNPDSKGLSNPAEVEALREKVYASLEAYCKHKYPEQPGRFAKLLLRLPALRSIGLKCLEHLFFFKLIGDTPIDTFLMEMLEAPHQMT
Chain of Vitamin D3 receptor (Homo sapiens) (P11473 whole entry, looked up): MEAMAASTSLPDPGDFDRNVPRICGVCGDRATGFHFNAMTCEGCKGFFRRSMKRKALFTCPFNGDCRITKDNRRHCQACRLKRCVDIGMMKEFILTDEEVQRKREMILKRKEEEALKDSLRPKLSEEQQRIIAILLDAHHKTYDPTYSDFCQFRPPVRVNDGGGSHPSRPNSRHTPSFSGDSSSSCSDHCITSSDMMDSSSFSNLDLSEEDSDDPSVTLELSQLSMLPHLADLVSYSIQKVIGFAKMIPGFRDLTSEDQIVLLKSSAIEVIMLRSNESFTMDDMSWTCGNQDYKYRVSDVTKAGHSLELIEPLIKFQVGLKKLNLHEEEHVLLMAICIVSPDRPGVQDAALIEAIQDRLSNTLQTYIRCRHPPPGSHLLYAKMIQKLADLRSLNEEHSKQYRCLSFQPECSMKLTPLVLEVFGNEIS
Chain of Peroxisome proliferator-activated receptor gamma (Homo sapiens) (P37231 whole entry, looked up): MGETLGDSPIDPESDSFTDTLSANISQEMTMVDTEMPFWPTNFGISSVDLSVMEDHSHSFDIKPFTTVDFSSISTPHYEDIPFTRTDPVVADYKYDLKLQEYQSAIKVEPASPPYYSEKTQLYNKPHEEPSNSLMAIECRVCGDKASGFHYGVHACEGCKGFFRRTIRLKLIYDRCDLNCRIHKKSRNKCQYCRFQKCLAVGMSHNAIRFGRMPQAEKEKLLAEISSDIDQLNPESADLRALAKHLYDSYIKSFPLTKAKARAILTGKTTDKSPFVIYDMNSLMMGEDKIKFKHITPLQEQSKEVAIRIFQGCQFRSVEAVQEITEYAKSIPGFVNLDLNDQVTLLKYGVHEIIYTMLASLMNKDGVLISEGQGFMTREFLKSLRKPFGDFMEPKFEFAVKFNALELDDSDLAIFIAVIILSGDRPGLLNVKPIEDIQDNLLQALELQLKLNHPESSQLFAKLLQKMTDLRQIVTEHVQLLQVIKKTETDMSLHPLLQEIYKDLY

Consider `OC1CCCCCCCCCCC1`, for which the Potency result in experiment [1], in [2], in [5], in experiment [7], in experiment [8] and in experiment [16] was “inactive” each time. Further, the max response in experiment [3] was 17.8%; in experiment [6], 10.2%; in [9] it was -1.99%; in experiment [10], -4.46% (inactive); in experiment [13], -2.43% (inactive); in [14], 3.88% (inactive). Also, the max response is -8% (inactive) in experiment [15] and -3.86% (inactive) in experiment [17]. In addition, the result in [4] and in experiment [18] was inactive. Moreover, the activation in [11] was 0.918% (inactive); in experiment [12], 1.93% (inactive).
As for `CCCCNS(=O)(=O)c1ccccc1`, the Potency result in [1], in experiment [2], in experiment [5], in [19], in experiment [8] and in experiment [16] was “inactive” throughout. Besides, the molecule was classed as inactive in experiment [4], in [20] and in experiment [18]. For the same molecule, the max response in [9] was -16.3%; in [14] it was -8.48% (inactive); in [15], -3.87% (inactive); in experiment [17], -0.0697% (inactive). Besides, the activation in experiment [11] is 0.692% (inactive); in experiment [12] it was 0.36% (inactive).
Turning to `C=CCCCCCCCCC=O`, the Potency entry in [1], in experiment [2], in experiment [5], in [19], in experiment [7] and in experiment [8] was “inactive” throughout. For the same molecule, the Potency result in experiment [16] was “inactive”. The max response in [3] was 14.1%; in experiment [6], -12%; in experiment [9] it was -4.83%; in experiment [10] it was -16.9% (inactive); in experiment [14] it was 3.17% (inactive); in [15] it was -14% (inactive). Also, the max response in [17] was -2.8% (inactive). Moreover, the result in [4], in [20] and in [18] was inactive. Moreover, the activation in experiment [11] was -0.972% (inactive); in [12], 0.287% (inactive).
For the molecule `CC(C)O.CC(C)O.CC(C)O.CC(C)O.[Ti]`, the Potency entry in experiment [1], in [2], in experiment [5], in [19], in [7] and in experiment [8] was “inactive” each time. In addition, the Potency result in experiment [16] was “inactive”. Also, the max response is -8.01% in [3]; -22.2% in [6]; -4.69% in experiment [9]; 1.54% (inactive) in [10]; -0.904% (inactive) in [13]; -1.55% (inactive) in experiment [14]. For the same molecule, the max response in experiment [15] is -10.9% (inactive); in experiment [17] it was -0.917% (inactive). Moreover, the result in [4], in [20] and in experiment [18] was inactive. Further, the activation is -1.08% (inactive) in experiment [11] and 0.139% (inactive) in experiment [12].
With `O=C(O)C(c1ccc(Cl)cc1)c1ccc(Cl)cc1`, the Potency result in experiment [1], in [2], in experiment [19], in [8] and in [16] was “inactive” throughout. Moreover, the max response in experiment [3] is -10.8%; in experiment [9] it was -10.2%; in [10], 12.2% (inactive); in experiment [13] it was 3.51% (inactive); in experiment [14], -12.1% (inactive); in experiment [15], 0.137% (inactive). Also, the max response in experiment [17] was -4.74% (inactive). In addition, the result in experiment [20] and in experiment [18] was inactive. Besides, the figures for the activation in experiment [11] and in [12] were 0.121% (inactive) and -0.789% (inactive), respectively.
